# Measurements reported in PubChem BioAssay AID1159580 (chemical genetic matrix, 2015).
# Out of some 5,500 compounds screened, about 2,000 (36%) were called active. Not shown: some 18% with an inconclusive outcome. The list shows a part of the results. Unmarked numbers belong to inactive results. Rule as the data show it: active = normalized growth mostly below about 0.91 (no sharp cut-off); inconclusive = no clear call, values can overlap the other calls; inactive = mostly above about 0.92.
# Assay: chemical genetic growth profiling, strain panel (AID 1159580);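 also: tested at 20 µM; growth read once vehicle control cultures reached saturation at 30 °C; 1 = growth at the plate median or of vehicle wells; lower values mean less growth of the strain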
# Conditions: S. cerevisiae deletion strains, growth OD
# [1] = locus YAL021C, strain ccr4, stronger effect = lower value
# [2] = locus YAL026C, strain drs2, stronger effect = lower value
# [3] = locus YAL030W, strain snc1, stronger effect = lower value
# [4] = locus YBL061C, strain skt5, stronger effect = lower value
# [5] = locus YBR009C, strain hhf1, stronger effect = lower value
# [6] = locus YBR023C, strain chs3, stronger effect = lower value
# [7] = locus YBR171W, strain sec66, stronger effect = lower value
# [8] = locus YBR231C, strain swc5, stronger effect = lower value
# [9] = locus YBR279W, strain paf1, stronger effect = lower value
# [10] = locus YCL011C, strain gbp2, stronger effect = lower value
# [11] = locus YCL016C, strain dcc1, stronger effect = lower value
# [12] = locus YCL069W, strain vba3, stronger effect = lower value
# [13] = locus YCR088W, strain abp1, stronger effect = lower value
# [14] = locus YDL005C, strain med2, stronger effect = lower value
# [15] = locus YDL040C, strain nat1, stronger effect = lower value
# [16] = locus YDR001C, strain nth1, stronger effect = lower value
# [17] = locus YDR069C, strain doa4, stronger effect = lower value
# [18] = locus YDR137W, strain rgp1, stronger effect = lower value
# [19] = locus YDR159W, strain sac3, stronger effect = lower value
# [20] = locus YDR297W, strain sur2, stronger effect = lower value
# [21] = locus YDR334W, strain swr1, stronger effect = lower value
# [22] = locus YDR335W, strain msn5, stronger effect = lower value
# [23] = locus YDR392W, strain spt3, stronger effect = lower value
# [24] = locus YEL003W, strain gim4, stronger effect = lower value
# [25] = locus YEL037C, strain rad23, stronger effect = lower value
# [26] = locus YEL061C, strain CIN8 (second series), stronger effect = lower value
# [27] = locus YER015W, strain faa2, stronger effect = lower value
# [28] = locus YER016W, strain bim1, stronger effect = lower value
# [29] = locus YER111C, strain swi4, stronger effect = lower value
# [30] = locus YER155C, strain BEM2 (second series), stronger effect = lower value
# [31] = locus YFR010W, strain ubp6, stronger effect = lower value
# [32] = locus YGL167C, strain pmr1, stronger effect = lower value
# [33] = locus YGL173C, strain kem1, stronger effect = lower value
# [34] = locus YGL227W, strain vid30, stronger effect = lower value
# [35] = locus YGL240W, strain doc1, stronger effect = lower value
# [36] = locus YGL253W, strain hxk2, stronger effect = lower value
# [37] = locus YHR013C, strain ard1, stronger effect = lower value
# [38] = locus YHR027C, strain rpn1, stronger effect = lower value
# [39] = locus YHR142W, strain chs7, stronger effect = lower value
# [40] = locus YJL092W, strain hpr5, stronger effect = lower value
# [41] = locus YJL095W, strain BCK1 (second series), stronger effect = lower value
# [42] = locus YJL115W, strain asf1, stronger effect = lower value
# [43] = locus YJL129C, strain trk1, stronger effect = lower value
# [44] = locus YJL154C, strain vps35, stronger effect = lower value
# [45] = locus YJL164C, strain tpk1, stronger effect = lower value
# [46] = locus YJL166W, strain qcr8, stronger effect = lower value
# [47] = locus YJL187C, strain SWE1, stronger effect = lower value
# [48] = locus YKL160W, strain elf1, stronger effect = lower value
# [49] = locus YKR026C, strain gcn3, stronger effect = lower value
# [50] = locus YKR091W, strain srl3, stronger effect = lower value
# [51] = locus YLL001W, strain dnm1, stronger effect = lower value
# [52] = locus YLL026W, stronger effect = lower value
# [53] = locus YLL041C, strain sdh2, stronger effect = lower value
# [54] = locus YLR027C, strain aat2, stronger effect = lower value
# [55] = locus YLR221C, strain rsa3, stronger effect = lower value
# [56] = locus YLR258W, strain gsy2, stronger effect = lower value
# [57] = locus YLR262C, strain YPT6 (second series), stronger effect = lower value
# [58] = locus YLR320W, strain mms22, stronger effect = lower value
# [59] = locus YLR342W, strain FKS1, stronger effect = lower value
# [60] = locus YLR357W, strain rsc2, stronger effect = lower value
# [61] = locus YLR370C, strain arc18, stronger effect = lower value
# [62] = locus YLR384C, strain iki3, stronger effect = lower value
# [63] = locus YML120C, strain ndi1, stronger effect = lower value
# [64] = locus YMR058W, strain fet3, stronger effect = lower value
# [65] = locus YMR125W, strain sto1, stronger effect = lower value
# [66] = locus YMR129W, stronger effect = lower value
# [67] = locus YMR205C, strain PFK2, stronger effect = lower value
# [68] = locus YMR231W, strain pep5, stronger effect = lower value
# [69] = locus YNL071W, strain lat1, stronger effect = lower value
# [70] = locus YNL209W, strain ssb2, stronger effect = lower value
# [71] = locus YNL248C, strain rpa49, stronger effect = lower value
# [72] = locus YNL322C, strain KRE1 (second series), stronger effect = lower value
# [73] = locus YNR049C, strain mso1, stronger effect = lower value
# [74] = locus YOR001W, strain rrp6, stronger effect = lower value
# [75] = locus YOR070C, strain gyp1, stronger effect = lower value
# [76] = locus YOR080W, strain dia2, stronger effect = lower value
# [77] = locus YOR083W, strain WHI5, stronger effect = lower value
# [78] = locus YOR106W, strain vam3, stronger effect = lower value
# [79] = locus YOR265W, strain rbl2, stronger effect = lower value
# [80] = locus YOR270C, strain vph1, stronger effect = lower value
# [81] = locus YOR290C, strain snf2, stronger effect = lower value
# [82] = locus YPL051W, strain arl3, stronger effect = lower value
# [83] = locus YPL078C, strain atp4, stronger effect = lower value
# [84] = locus YPL106C, strain sse1, stronger effect = lower value
# [85] = locus YPL240C, strain hsp82, stronger effect = lower value
structure (smiles),measurement,setting,value
CC(=O)Oc1c2c(c(CC=C(C)C)c3c1C(=O)C1=C[C@@H]4CC5C(C)(C)OC(C/C=C(\C)C(=O)O)(C4=O)[C@@]15O3)OC(C)(CCC=C(C)C)C=C2 (stereo partly drawn),normalized growth,[1],0.99
same,normalized growth,[2],0.986
same,normalized growth,[3],0.977
same,normalized growth,[4],0.984
same,normalized growth,[5],0.948
same,normalized growth,[6],0.962
same,normalized growth,[7],0.989
same,normalized growth,[8],0.953
same,normalized growth,[9],0.975
same,normalized growth,[10],0.98
same,normalized growth,[11],0.97
same,normalized growth,[12],0.991
same,normalized growth,[13],0.972
same,normalized growth,[14],0.977
same,normalized growth,[15],0.978
same,normalized growth,[16],0.988
same,normalized growth,[17],0.933
same,normalized growth,[18],0.551 (active)
same,normalized growth,[19],0.975
same,normalized growth,"locus YDR195W, strain ref2",1.11
same,normalized growth,[20],0.969
same,normalized growth,[21],0.976
same,normalized growth,[22],0.994
same,normalized growth,[23],0.695 (active)
same,normalized growth,[24],0.978
same,normalized growth,[25],0.99
same,normalized growth,[26],1
same,normalized growth,[27],0.989
same,normalized growth,[28],0.971
same,normalized growth,[29],0.99
same,normalized growth,[30],0.96
same,normalized growth,[31],0.938
same,normalized growth,[32],0.982
same,normalized growth,[33],0.97
same,normalized growth,[34],1
same,normalized growth,[35],0.983
same,normalized growth,[36],0.989
same,normalized growth,[37],0.894
same,normalized growth,[38],0.984
same,normalized growth,[39],0.939
same,normalized growth,[40],0.975
same,normalized growth,[41],0.944
same,normalized growth,[42],1.01
same,normalized growth,[43],0.76 (active)
same,normalized growth,[44],0.996
same,normalized growth,[45],0.951
same,normalized growth,[46],0.984
same,normalized growth,[47],0.974
same,normalized growth,[48],0.962
same,normalized growth,[49],0.983
same,normalized growth,[50],0.978
same,normalized growth,[51],0.979
same,normalized growth,[52],1
same,normalized growth,[53],0.994
same,normalized growth,[54],0.977
same,normalized growth,[55],0.969
same,normalized growth,[56],0.979
same,normalized growth,[57],0.543 (active)
same,normalized growth,[58],0.806 (active)
same,normalized growth,[59],0.963
same,normalized growth,[60],1.05
same,normalized growth,[61],0.946
same,normalized growth,[62],0.981
same,normalized growth,[63],0.996
same,normalized growth,[64],0.982
same,normalized growth,[65],0.993
same,normalized growth,[66],0.975
same,normalized growth,[67],0.812 (active)
same,normalized growth,[68],0.987
same,normalized growth,[69],0.797 (active)
same,normalized growth,[70],0.977
same,normalized growth,[71],0.983
same,normalized growth,[72],1.01
same,normalized growth,[73],0.984
same,normalized growth,[74],0.988
same,normalized growth,[75],0.971
same,normalized growth,[76],0.994
same,normalized growth,[77],0.953
same,normalized growth,[78],0.931
same,normalized growth,[79],0.962
same,normalized growth,[80],0.653 (active)
same,normalized growth,[81],0.96
same,normalized growth,[82],0.931
same,normalized growth,[83],0.967
same,normalized growth,[84],1.02
same,normalized growth,[85],0.978
CC(=O)Oc1c2c(c3c(c1CC=C(C)C)O[C@]14C(=C[C@@H]5CC1C(C)(C)OC4(C/C=C(\C)C(=O)O)C5=O)C3=O)OC(C)(CCC=C(C)C)C=C2 (stereo partly drawn),normalized growth,[1],1
same,normalized growth,[2],0.979
same,normalized growth,[3],0.976
same,normalized growth,[4],0.949
same,normalized growth,[5],0.958
same,normalized growth,[6],0.964
same,normalized growth,[7],0.974
same,normalized growth,[8],0.94
same,normalized growth,[9],0.961
same,normalized growth,[10],0.988
same,normalized growth,[11],0.987
same,normalized growth,"locus YCL061C, strain MRC1, stronger effect = lower value",0.98
same,normalized growth,[12],0.984
same,normalized growth,[13],0.985
same,normalized growth,[14],0.968
same,normalized growth,[15],0.977
same,normalized growth,[16],0.985
same,normalized growth,[17],0.977
same,normalized growth,[18],0.775 (active)
same,normalized growth,[19],0.87
same,normalized growth,"locus YDR195W, strain ref2",1.01
same,normalized growth,[20],0.959
same,normalized growth,[21],0.976
same,normalized growth,[22],0.997
same,normalized growth,[23],0.547 (active)
same,normalized growth,[24],0.96
same,normalized growth,[25],0.995
same,normalized growth,[26],0.984
same,normalized growth,[27],0.973
same,normalized growth,[28],0.971
same,normalized growth,[29],0.981
same,normalized growth,[30],0.922
same,normalized growth,[31],0.973
same,normalized growth,[32],0.973
same,normalized growth,[33],0.939
same,normalized growth,[34],0.981
same,normalized growth,[35],0.951
same,normalized growth,[36],0.967
same,normalized growth,[37],0.875
same,normalized growth,[38],0.98
same,normalized growth,[39],0.991
same,normalized growth,[40],0.988
same,normalized growth,[41],0.971
same,normalized growth,[42],0.982
same,normalized growth,[43],0.89
same,normalized growth,[44],0.992
same,normalized growth,[45],0.986
same,normalized growth,[46],0.937
same,normalized growth,[47],0.972
same,normalized growth,[48],0.957
same,normalized growth,[49],0.983
same,normalized growth,[50],0.984
same,normalized growth,[51],0.945
same,normalized growth,[52],0.968
same,normalized growth,[53],0.983
same,normalized growth,[54],0.948
same,normalized growth,[55],0.947
same,normalized growth,[56],0.994
same,normalized growth,[57],0.874
same,normalized growth,[58],0.899
same,normalized growth,[59],0.963
same,normalized growth,[60],1.01
same,normalized growth,[61],0.958
same,normalized growth,[62],0.964
same,normalized growth,[63],0.985
same,normalized growth,[64],0.991
same,normalized growth,[65],0.992
same,normalized growth,[66],0.97
same,normalized growth,[67],0.878
same,normalized growth,[68],0.984
same,normalized growth,[69],0.878 (active)
same,normalized growth,[70],0.982
same,normalized growth,[71],0.973
same,normalized growth,[72],1
same,normalized growth,[73],0.982
same,normalized growth,[74],0.915
same,normalized growth,[75],0.957
same,normalized growth,[76],0.979
same,normalized growth,[77],0.99
same,normalized growth,[78],0.98
same,normalized growth,[79],0.979
same,normalized growth,[80],0.808
same,normalized growth,[81],0.989
same,normalized growth,[82],0.914 (active)
same,normalized growth,[83],1.01
same,normalized growth,[84],0.984
same,normalized growth,[85],0.984
